Screen size: about 290,000 compounds; about 110 (0.038%) were called active. Not shown: some 3% with an inconclusive outcome. Calls come from the whole dose curve; as a rule, active = well fitted inhibition curve with a large enough effect in the polarisation, with a control signal flat (not every such curve was filed as active); inconclusive = small, poorly fitted or top-dose-only effect, or effect the other way, or a change in a side signal; inactive = no such curve, though single readings can be large or run the other way; the % refers to the polarisation. What follows is part of a selection rich in actives, with near analogues and random picks from the rest. A call without a number means that no potency is given here.
These compounds were tested against Histone-lysine N-methyltransferase 2A (Homo sapiens) (UniProt Q03164) (assay: qHTS Fluorescence Polarization Assay for Inhibitors of MLL CXXC domain - DNA interaction). Settings: MLL-CXXC / FITC-HOXA9 DNA fluorescence polarization; series mostly up to 115 µM.
From the text: NIH Chemical Genomics Center [NCGC] NIH Molecular Libraries Probe Production centers Network [MLPCN] MLPCN Grant: DA027717-01A1 Assay Submitter (PI): John Bushweller NCGC Assay Overview: The MLL (Mixed Lineage Luekemia) gene is involved in chromosomal translocation that results in either acute lymphoid leukemia (ALL) or acute myeloid leukemia (AML). Chromasomal translocation of MLL gene is responsible for the fusion of N-terminal MLL to more than 60 different partner genes in frame. Many of the MLL partner genes contain transcription activation domains or function as transcriptional activators. Despite the heterogeneity of fusion partners, the N-terminus of MLL fusion proteins always consists of the N-terminal menin binding motif and the CXXC domain. The MLL-CXXC domain specifically recognizes unmethylated CpG sequences of the HOX-A gene. Disruption of the MLL-CXXC and HOX-A gene interaction leads to down regulation of HOX-A gene expression and may potentially reverse leukemogenesis. We have miniaturized and optimized an in-vitro assay to screen for inhibitors of the MLL-CXXC domain and HOX-A DNA interaction, which could have utility in MLL fusion leukemias.
The affinity purified MLL-CXXC domain, unlabeled HOX-A9 DNA strand, fluorescein (FLSN) labeled HOX-A9 DNA strand were kindly supplied by the laboratory of Dr. John Bushweller, University of Virginia. All reagents were stored in single use aliquots at -80C. Assay Reagents: Assay buffer: 50 mM TRIS-HCl pH 7.5, 50 mM NaCl, 1 mM DTT. Add 0.05% BSA prior to reaction setup. Assay Procedure: 1.Dispense 1 ul of a 7 uM MLL-CXXC solution prepared in assay buffer into column 1-48. 2.Transfer 23 nl of compounds and unlabeled HOX-A9 per well. 3.Incubate for 5 minutes at ambient. 4.Dispense 1ul of a 50 nM FLSN-HOX-A9 solution prepared in assay buffer into columns 1-48 5.Centrifuge for 30 seconds at 1000 RPM. 6.Incubate for 30 minutes at ambient. 7.Read using the Envision reader fluorescent polarization protocol.
Potency is the fitted concentration of half-maximal effect.

Sequence of Histone-lysine N-methyltransferase 2A (Homo sapiens) (Q03164 whole entry, looked up, the tested form may be a part): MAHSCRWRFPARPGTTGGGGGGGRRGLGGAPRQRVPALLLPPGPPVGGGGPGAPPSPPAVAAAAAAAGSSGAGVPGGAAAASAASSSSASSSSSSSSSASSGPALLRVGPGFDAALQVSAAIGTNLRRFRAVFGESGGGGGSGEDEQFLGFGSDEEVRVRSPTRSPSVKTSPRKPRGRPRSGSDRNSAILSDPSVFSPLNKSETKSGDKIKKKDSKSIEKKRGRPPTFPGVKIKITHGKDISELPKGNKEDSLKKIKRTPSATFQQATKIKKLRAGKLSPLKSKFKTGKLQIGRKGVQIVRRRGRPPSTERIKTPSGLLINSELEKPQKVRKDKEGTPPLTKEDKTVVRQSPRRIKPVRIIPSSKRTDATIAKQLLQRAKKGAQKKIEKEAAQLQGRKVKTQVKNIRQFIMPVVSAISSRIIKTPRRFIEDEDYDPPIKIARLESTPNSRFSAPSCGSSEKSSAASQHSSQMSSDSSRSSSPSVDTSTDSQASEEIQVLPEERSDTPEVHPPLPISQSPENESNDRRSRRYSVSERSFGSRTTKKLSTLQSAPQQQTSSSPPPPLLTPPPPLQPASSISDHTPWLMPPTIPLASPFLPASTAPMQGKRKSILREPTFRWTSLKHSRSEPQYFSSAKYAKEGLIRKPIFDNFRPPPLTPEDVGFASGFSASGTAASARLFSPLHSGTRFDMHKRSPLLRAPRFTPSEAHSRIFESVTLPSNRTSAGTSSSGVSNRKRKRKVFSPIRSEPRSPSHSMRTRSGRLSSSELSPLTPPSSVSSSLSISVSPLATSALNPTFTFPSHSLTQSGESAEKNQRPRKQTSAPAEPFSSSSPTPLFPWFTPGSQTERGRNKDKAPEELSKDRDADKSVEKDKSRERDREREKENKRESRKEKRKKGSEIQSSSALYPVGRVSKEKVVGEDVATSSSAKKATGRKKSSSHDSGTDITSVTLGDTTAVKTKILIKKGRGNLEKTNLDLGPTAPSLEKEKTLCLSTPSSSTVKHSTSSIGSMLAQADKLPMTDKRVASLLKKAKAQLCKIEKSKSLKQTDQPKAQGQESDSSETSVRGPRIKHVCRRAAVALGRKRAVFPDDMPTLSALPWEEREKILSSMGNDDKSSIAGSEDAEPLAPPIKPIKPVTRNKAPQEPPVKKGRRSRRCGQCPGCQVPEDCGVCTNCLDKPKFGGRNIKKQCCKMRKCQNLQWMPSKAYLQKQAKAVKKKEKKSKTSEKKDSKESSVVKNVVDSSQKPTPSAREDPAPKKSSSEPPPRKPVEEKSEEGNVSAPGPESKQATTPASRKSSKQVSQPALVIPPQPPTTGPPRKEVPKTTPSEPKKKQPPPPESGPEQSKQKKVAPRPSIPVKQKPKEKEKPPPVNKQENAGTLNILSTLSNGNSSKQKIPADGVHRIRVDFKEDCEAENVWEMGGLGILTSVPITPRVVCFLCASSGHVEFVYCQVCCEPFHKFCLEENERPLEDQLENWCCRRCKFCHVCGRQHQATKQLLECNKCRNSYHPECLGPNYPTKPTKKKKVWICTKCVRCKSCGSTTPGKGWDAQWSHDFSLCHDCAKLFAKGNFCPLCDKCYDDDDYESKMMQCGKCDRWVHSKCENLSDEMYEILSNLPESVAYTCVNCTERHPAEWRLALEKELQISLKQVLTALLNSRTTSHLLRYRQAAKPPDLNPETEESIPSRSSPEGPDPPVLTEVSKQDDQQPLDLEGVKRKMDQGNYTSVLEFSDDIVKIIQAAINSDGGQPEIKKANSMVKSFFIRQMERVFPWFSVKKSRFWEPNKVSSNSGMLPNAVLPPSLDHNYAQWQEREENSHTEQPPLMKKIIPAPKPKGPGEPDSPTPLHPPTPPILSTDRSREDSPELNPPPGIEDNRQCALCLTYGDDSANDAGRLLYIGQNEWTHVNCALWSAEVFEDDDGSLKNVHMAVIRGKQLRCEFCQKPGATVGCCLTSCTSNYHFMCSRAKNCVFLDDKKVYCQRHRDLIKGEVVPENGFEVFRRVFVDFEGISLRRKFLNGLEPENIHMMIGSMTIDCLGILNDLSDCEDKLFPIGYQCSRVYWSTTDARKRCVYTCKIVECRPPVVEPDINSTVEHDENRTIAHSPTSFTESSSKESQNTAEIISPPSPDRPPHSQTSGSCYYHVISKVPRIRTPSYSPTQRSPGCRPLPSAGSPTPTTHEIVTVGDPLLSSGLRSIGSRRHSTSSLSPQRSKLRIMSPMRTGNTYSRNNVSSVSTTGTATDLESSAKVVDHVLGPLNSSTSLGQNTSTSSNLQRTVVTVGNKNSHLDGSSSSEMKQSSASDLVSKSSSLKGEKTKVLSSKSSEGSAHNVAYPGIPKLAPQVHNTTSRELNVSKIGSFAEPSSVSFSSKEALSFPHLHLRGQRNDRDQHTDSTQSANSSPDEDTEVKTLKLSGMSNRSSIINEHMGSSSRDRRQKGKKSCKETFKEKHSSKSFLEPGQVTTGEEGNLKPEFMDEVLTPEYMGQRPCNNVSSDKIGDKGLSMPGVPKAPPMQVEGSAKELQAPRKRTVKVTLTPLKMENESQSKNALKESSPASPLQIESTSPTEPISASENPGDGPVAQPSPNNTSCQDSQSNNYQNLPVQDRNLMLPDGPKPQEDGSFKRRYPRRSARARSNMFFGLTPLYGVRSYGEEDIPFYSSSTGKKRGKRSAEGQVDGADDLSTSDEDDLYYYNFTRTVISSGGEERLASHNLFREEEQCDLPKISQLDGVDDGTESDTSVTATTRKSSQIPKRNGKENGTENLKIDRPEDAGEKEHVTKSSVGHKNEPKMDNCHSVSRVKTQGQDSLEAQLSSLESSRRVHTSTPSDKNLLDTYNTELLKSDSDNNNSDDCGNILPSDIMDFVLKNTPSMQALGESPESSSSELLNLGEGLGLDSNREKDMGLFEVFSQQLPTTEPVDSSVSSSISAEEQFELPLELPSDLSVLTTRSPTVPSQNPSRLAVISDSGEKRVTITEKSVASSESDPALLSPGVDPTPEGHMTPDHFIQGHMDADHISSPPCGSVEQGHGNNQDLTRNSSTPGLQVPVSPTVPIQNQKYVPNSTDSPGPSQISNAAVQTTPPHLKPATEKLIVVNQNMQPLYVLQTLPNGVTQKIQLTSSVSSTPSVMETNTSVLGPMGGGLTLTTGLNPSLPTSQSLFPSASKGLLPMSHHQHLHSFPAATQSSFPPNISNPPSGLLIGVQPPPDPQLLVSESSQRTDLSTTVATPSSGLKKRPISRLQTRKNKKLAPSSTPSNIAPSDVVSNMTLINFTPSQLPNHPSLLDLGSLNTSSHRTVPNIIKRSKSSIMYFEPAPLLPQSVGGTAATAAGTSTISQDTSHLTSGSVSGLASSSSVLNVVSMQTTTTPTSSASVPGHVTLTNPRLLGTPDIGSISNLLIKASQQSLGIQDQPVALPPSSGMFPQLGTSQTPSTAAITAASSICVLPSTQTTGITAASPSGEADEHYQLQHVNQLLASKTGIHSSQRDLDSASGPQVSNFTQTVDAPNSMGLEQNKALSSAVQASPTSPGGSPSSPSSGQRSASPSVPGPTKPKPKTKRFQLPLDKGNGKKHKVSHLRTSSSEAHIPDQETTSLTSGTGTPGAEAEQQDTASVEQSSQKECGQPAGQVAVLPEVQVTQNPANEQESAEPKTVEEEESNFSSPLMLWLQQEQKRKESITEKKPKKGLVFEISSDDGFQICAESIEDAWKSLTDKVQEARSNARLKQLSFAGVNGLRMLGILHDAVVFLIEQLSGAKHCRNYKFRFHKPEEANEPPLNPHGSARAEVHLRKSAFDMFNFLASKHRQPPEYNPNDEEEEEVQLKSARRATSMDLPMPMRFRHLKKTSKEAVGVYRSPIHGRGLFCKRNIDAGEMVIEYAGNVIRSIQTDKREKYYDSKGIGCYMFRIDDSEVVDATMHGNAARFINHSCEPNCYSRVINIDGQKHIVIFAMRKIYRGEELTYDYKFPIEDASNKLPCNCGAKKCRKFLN

| Structure (SMILES) | Potency |
| --- | --- |
| O=C(NCCCn1ccnc1)c1cc2c(s1)CCCC2 | inactive |
| O=C(c1cc2ccccc2o1)N1CCN(c2cccc(C(F)(F)F)c2)CC1 | inactive |
| O=S(=O)(c1ccc(Br)c2ccccc12)N1CCOCC1 | inactive |
| O=C(NCc1ccncc1)C1CCN(C(=O)c2cccc(Cl)c2)CC1 | inactive |
| CC(C)(O)c1ccccc1CC[C@H](SCC1(CC(=O)O)CC1)c1cccc(/C=C/c2ccc3ccc(Cl)cc3n2)c1 | inactive |
| CCN(CC)CCCNC(=S)N(CCO)Cc1cc2cc3c(cc2[nH]c1=O)OCO3 | inactive |
| CCC(C)(C)n1nnnc1C(c1ccc(OC)c(OC)c1)N1CCN(C(=O)c2ccco2)CC1 (centres undefined) | inactive |
| CCOC(=O)c1cccc(NC(=O)C2CCN(c3ncnc4c3nc3n4CCCCC3)CC2)c1 | inactive |
| COc1cccc(CN(C)CC2CCCN(CCc3ccc(Cl)cc3)C2)c1OC (centres undefined) | inactive |
| CC(=O)c1ccc(NC(=O)Cn2c(=O)oc3ccccc32)cc1 | inactive |
| CC1CCC(NS(=O)(=O)c2ccc3c(c2)CC(=O)N3)CC1 (centres undefined) | inactive |
| Cc1cccc(CN2CCC(n3nccc3NC(=O)c3ccccc3C)CC2)n1 | inactive |
| Cc1cc(C)c(C(=O)CSc2nc(C)cc(=O)[nH]2)c(C)c1 | inactive |
| CC(=O)N(CC(O)CO)c1c(I)c(C(=O)NCC(O)CO)c(I)c(C(=O)NCC(O)CO)c1I (centres undefined) | inactive |
| COCCCN1C(=O)C(=O)/C(=C(/O)c2ccc(S(=O)(=O)N3CCOCC3)cc2)C1c1ccc(F)cc1 (centres undefined) | inactive |
| O=C(O)c1ccc(S(=O)(=O)N2CCOCC2)o1 | inactive |
| Cc1ccc(NC(=O)NC(=O)c2ccccc2)cc1F | inactive |
| Cc1cccc(-n2ncc(Cl)c(Cl)c2=O)c1 | inactive |
| COc1ccc(S(=O)(=O)/N=C2\C=C(NS(=O)(=O)c3ccccc3)C(=O)c3ccccc32)cc1 | 25.1 µM (active) |
| NC(=O)c1cc(S(=O)(=O)N2CCCC2)ccc1OCc1ccc(F)cc1 | inactive |
| C[C@H](C(=O)CC(=O)OC(C)(C)C)[C@H](O)c1ccc(C(F)(F)F)cc1 | inactive |
| CC(=O)N[C@@H](C)C(=O)N1CCC(n2nccc2NC(=O)CCCc2ccccc2)CC1 | inactive |
| O=C(CCn1nnc2ccccc21)OCC(=O)c1ccc([N+](=O)[O-])cc1 | inactive |
| Cc1cc(C)c2c(Cn3ccnc3)cc(=O)oc2c1 | inactive |
| Cc1cc(C)nc(N/N=C/c2c(CO)cnc(C)c2O)n1 | inactive |
| COc1cc(/C=C2/C(=O)NN(c3ccc(F)cc3)C2=O)cc([N+](=O)[O-])c1O | 20 µM (active) |

| Structure (SMILES) | Potency |
| --- | --- |
| COc1ccc(CNS(=O)(=O)c2ccc(NC(=O)N3CCCCC3)cc2)cc1 | inactive |
| CC(=O)NC(Cc1c[nH]c2ccccc12)C(=O)NCCc1ccccc1 (centres undefined) | inactive |
| COCC1CCN(C(=O)C2CCC(=O)N(CC3CCCCC3)C2)CC1 (centres undefined) | inactive |
| CCOC(CNC(=O)C(=O)NCC(c1ccco1)N1CCN(c2ccc(OC)cc2)CC1)OCC (centres undefined) | inactive |
| O=C(NC1CCN(S(=O)(=O)c2ccc(F)cc2)CC1)c1ccccc1 | inactive |
| NC(=O)Cn1cc(/C=N\NS(=O)(=O)c2ccccc2)c2ccccc21 | inactive |
| CCOc1ccc(S(=O)(=O)N2CCCC(C(=O)N3CCC(C(N)=O)CC3)C2)cc1Cl (centres undefined) | inactive |
| S=C(Nc1ccc(Cl)cc1Cl)N1CCCC1 | inactive |
| CCCNC(=O)c1cnc(-c2ccccc2)nc1-c1ccccc1 | inactive |
| COc1cc(C)c(C)cc1S(=O)(=O)N1CCCc2ccccc21 | inactive |
| COc1ccc(OCCn2ccnc2C)cc1 | inactive |
| CCn1nc(C)c(CNC(=O)C2CCC(=O)N(Cc3cccc(F)c3)C2)c1C (centres undefined) | inactive |
| Cc1cccc(NS(=O)(=O)c2ccc([N+](=O)[O-])cc2)n1 | inactive |
| Cc1cc(-c2nnc(SCC(=O)Nc3ccc(S(N)(=O)=O)cc3)n2N)n[nH]1 | inactive |
| CCN(CC)c1ccc(C(=O)Nn2c(C)nc3ccccc3c2=O)cc1 | inactive |
| CCN1C(=NCC(C)C)N[C@@H](CCc2ccccc2)[C@H](C(=O)NCC(C)C)[C@H]1C | inactive |
| Cc1ccc(CN(C)Cc2cc(=O)oc3cc(C)c(Cl)cc23)cc1 | inactive |
| Cc1ccc(NS(=O)(=O)c2c(C)[nH]c(C)c2C(=O)N2CCCCC2)c(C)c1 | inactive |
| NC(=O)C(=O)N/N=C/c1ccc([N+](=O)[O-])o1 | inactive |
| COc1ccc(S(=O)(=O)Nc2c(C)n(C)n(-c3ccccc3)c2=O)cc1 | inactive |
| CCN1C(=S)N[C@@H](CCc2ccccc2)[C@H](C(=O)OC)[C@H]1C | inactive |
| CCc1ccc(C(=O)NN=C2CCCCCC2)s1 | inactive |
| S=C(NCCC1=CCCCC1)Nc1ccccc1 | inactive |
| CCCc1cc(C(=O)N2CCCC(CO)(CCCc3ccccc3)C2)n(C)n1 (centres undefined) | inactive |
| COc1ccc(CN2CCCC(N3CCc4ccccc4C3)C2)c(O)c1 (centres undefined) | inactive |
| COc1ccc(N(C(=O)CNC(=O)c2ccco2)C(C(=O)NCC2CCCO2)c2ccccc2)cc1Cl (centres undefined) | inactive |

| Structure (SMILES) | Potency |
| --- | --- |
| Cc1cccc(C)c1-n1c(C)cc(/C=C2\C(=O)NN(c3ccccc3)C2=O)c1C | inactive |
| COCCC(=O)N1CCC(Oc2ccc(C(=O)NCc3ccon3)cc2)CC1 | inactive |
| CCOc1ccc2nc(N(CCCN(C)C)C(=O)c3ccc(C(=O)c4ccccc4)cc3)sc2c1 | inactive |
| O=C(CNC(=O)[C@@H]1Cc2ccccc2CN1)NC1CCCCC1 | inactive |
| O=C(NC(=S)Nc1ccc(Cl)c(C(=O)O)c1)c1cncc(Br)c1 | inactive |
| O=C(NCCCNC(=O)c1ccccc1Cl)c1cnccn1 | inactive |
| CC(C)(C)c1ccc(C(=O)N2CCN(CCNC(=O)C(=O)Nc3ccc(F)cc3)CC2)cc1 | inactive |
| O=C(O)C(c1ccccc1)N1C(=O)/C(=C\c2ccc(-c3cccc(Cl)c3)o2)SC1=S (centres undefined) | inactive |
| Cc1c(S(=O)(=O)N2CC(C)CC(C)C2)c(=O)n(C)c(=O)n1C (centres undefined) | inactive |
| CCOC(=O)C1CCN(S(=O)(=O)c2ccc3c(c2)N(C)C(=O)CC(=O)N3C)CC1 | inactive |
| CC(C)c1ccc(C2C(C(=O)c3ccco3)=C(O)C(=O)N2CC2CCCO2)cc1 (centres undefined) | inactive |
| O=c1[nH]cnc(O)c1C(c1ccc(F)cc1)c1c(O)nc[nH]c1=O | inactive |
| CCOC(=O)c1c(C)[nH]c(C(=O)NCCN2CCOCC2)c1C | inactive |
| CN1C(=O)[C@H]2[C@@H](C3CC3)N3C(=O)CN(Cc4ccccc4)C(=O)[C@@]3(C)[C@H]2C1=O | inactive |
| CCOC(=O)Cn1c(O)c(N=NC(=O)CNC(=O)Cc2ccccc2)c2ccccc21 | inactive |
| Cc1ccc(NC(=O)CSc2nn3c(=O)c(C)nnc3s2)cc1Cl | inactive |
| Cc1ccc(NS(=O)(=O)c2ccc(-c3coc(C)n3)cc2)c(C)c1 | inactive |
| O=S1(=O)CCO[C@H]2Cc3ccccc3[C@H]2N1Cc1ccccc1 | inactive |
| C/C=C/C=N/NC(=O)c1ccncc1 | inactive |
| CSc1ccccc1OCc1cc(C(=O)N2C[C@H]3CC[C@H]2C3)no1 | inactive |
| COc1ccc(NC(=O)CC2C(=O)NC3CCCCC3N2C(=O)c2ccc(F)cc2)cc1 (centres undefined) | inactive |
| COc1ccc2cc(S(=O)(=O)Nc3ccccn3)ccc2c1 | inactive |
| CCCNC(=O)c1ccc(N2CCC3(CC2)CC(c2ccc(Cl)cc2)=NO3)c([N+](=O)[O-])c1 | inactive |
| O=C(NCc1ccncc1)C(=O)NCC1OCCN1S(=O)(=O)c1ccc(Br)cc1 (centres undefined) | inactive |
| Clc1ccc(C(Cn2ccnc2)OCc2ccsc2Cl)c(Cl)c1 (centres undefined) | inactive |
| COc1ccc(-c2cc(=O)oc3cc(OCC(=O)N(C)C4CCS(=O)(=O)C4)ccc23)cc1 (centres undefined) | inactive |

| Structure (SMILES) | Potency |
| --- | --- |
| Cc1csc(NC(=O)CSc2nc(=O)cc(N)n2-c2ccc(F)cc2)n1 | inactive |
| CC(C)c1ccc(/C=C2\NC(=O)NC2=O)cc1 | inactive |
| O=C(NCCCn1ccnc1)c1cc(Br)c(Br)s1 | inactive |
| O=C(c1cccc(Br)c1)N1CCN(C2=NS(=O)(=O)c3ccccc32)CC1 | inactive |
| CCCc1nnc(NC(=O)CCC(=O)N2CCN(S(=O)(=O)c3ccc(OC)cc3)CC2)s1 | inactive |
| O=C(N/N=C/c1cccnc1)c1ccc(NC(=O)c2ccc(F)cc2)cc1 | inactive |
| COc1ccc(NC(=S)N2CCC(NC(=O)c3cccc(F)c3)CC2)cc1 | inactive |
| CCOc1ccccc1NC(=O)C1CCCN(S(=O)(=O)c2ccccc2)C1 (centres undefined) | inactive |
| CC(C)=CCN1CCN(Cc2cc3ccccc3[nH]2)CC1CCO (centres undefined) | inactive |
| O=C(Cc1ccc(Cl)cc1)NC(=S)Nc1ccccc1O | inactive |
| Cc1nn(C)c(Cl)c1CN1CCC(Oc2ccc(C(=O)N3CCCC3)cc2)CC1 | inactive |
| CCc1nc2nc(C)c(NS(=O)(=O)c3ccc4c(c3)CCCC4)c(=O)n2[nH]1 | inactive |
| COc1ccc(NS(=O)(=O)c2cc(C(=O)Nc3ccccc3C(=O)O)ccc2C)cc1 | inactive |
| Cc1ccc(NC(=O)CSc2cccc3cccnc23)c(C)c1 | inactive |
| O=C1CCC(C(=O)N2CCN(c3ccccc3Cl)CC2)CN1CC1CCCCC1 (centres undefined) | inactive |
| O=CN1CCN(C(=O)c2ccc(Br)o2)CC1 | inactive |
| Cc1cc(=O)oc2c3c(cc(OCC(=O)N[C@H](C(=O)O)c4ccccc4)c12)OC(C)(C)CC3 | inactive |
| COc1cc([N+](=O)[O-])cc([N+](=O)[O-])c1NC(=O)N1CCOCC1 | inactive |
| O=C(NCCCN1CCOCC1)C1CCCN(S(=O)(=O)N2CCCCC2)C1 (centres undefined) | inactive |
| Cc1ccc(S(=O)(=O)N/N=C(\c2ccccc2)C2CC2)cc1 | inactive |
| COc1ccc(C(=O)Nc2ccc(C(=O)NCC3CCCO3)cc2)c(OC)c1OC (centres undefined) | inactive |
| COc1ccc(C(=O)CCC(=O)Nc2cccnc2)c(OC)c1 | inactive |
| CCOC(=O)/C(N=Nc1cc(C(=O)O)cc(C(=O)O)c1)=C(\O)CCl | 25.1 µM (active) |
| Cc1c(CN2CCC(n3nccc3NC(=O)CCc3ccccc3)CC2)cnn1C | inactive |
| O=C(NCCN1CCOC1=O)C1CCC(=O)N(CCc2ccc(Cl)cc2)C1 (centres undefined) | inactive |
| Cc1ccc(-c2csc(N3CCN(c4cc5c(cc4Cl)nc(-c4ccncc4)n5CCOCCO)CC3)n2)cc1 | inactive |
